CYP2C19 activ = human CYP2C19 activators, primary screen, biochemical, luminescence; Cytochrome P450 2C19 (Homo sapiens), P33261; recombinant CYP2C19, luciferin-H EGE luminescence; active compounds read high; 0 = fully inhibited enzyme, 1 = untreated enzyme; activation factor at 5 µM; 96,000 tested, under 10 active; AID 1025, 2008;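 active means activation factor of at least 2 at 5 µM in the primary screen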;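 further: 0 = wells with 2.5 mM tranylcypromine and 1 = vehicle-only wells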
Target sequence (P33261 whole entry, looked up): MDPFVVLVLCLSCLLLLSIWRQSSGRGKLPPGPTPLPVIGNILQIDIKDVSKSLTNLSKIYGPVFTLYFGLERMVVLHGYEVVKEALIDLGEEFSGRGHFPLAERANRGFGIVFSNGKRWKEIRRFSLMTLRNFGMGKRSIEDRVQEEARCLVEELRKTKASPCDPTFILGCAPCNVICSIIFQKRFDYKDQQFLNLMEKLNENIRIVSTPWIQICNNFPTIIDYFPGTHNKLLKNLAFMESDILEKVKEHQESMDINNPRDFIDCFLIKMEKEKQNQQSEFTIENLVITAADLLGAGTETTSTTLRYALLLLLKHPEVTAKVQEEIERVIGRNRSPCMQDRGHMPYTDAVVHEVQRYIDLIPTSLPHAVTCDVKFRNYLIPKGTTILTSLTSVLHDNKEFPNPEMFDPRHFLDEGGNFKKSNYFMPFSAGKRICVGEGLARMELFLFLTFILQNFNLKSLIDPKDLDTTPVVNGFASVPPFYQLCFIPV
CYP2C9 inhib = blockers of cytochrome P450 2C9 activity – biochemical, luminescence, ADME assay, primary screen. CYP2C9 Supersomes, luciferin-H conversion. inhibition, % at 5 µM. 96,000 compounds, 20% hits. AID 777, 2007;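 active means blocking of liver enzyme CYP2C9 beyond about 50% at 5 µM, limit read from the data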
CYP2C19 inh = blockers of cytochrome P450 2C19 activity – biochemical, luminescence, ADME assay, primary screen. 96,000 compounds, 21% hits. CYP2C19 Supersomes, luciferin-H EGE luminescence, 30 min. inhibition, % at 5 µM;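 active means CYP2C19 inhibition above a set limit at 5 µM in the primary screen, cut at about 50% in these data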;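 further: plate controls were negative control wells for no effect and 2.5 mM tranylcypromine positive control for full effect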
sEH act = soluble epoxide hydrolase activators, primary screen, biochemical, human sEH; Bifunctional epoxide hydrolase 2 (Homo sapiens), P34913; 91,000 compounds, 0.04% hits; purified human sEH enzymatic activity, activator screen; activation, % at 2 µM; in the data active means activation above about 37%
CYP2C9 activ = human CYP2C9 activators, primary screen, biochemical, luminescence. Cytochrome P450 2C9 (Homo sapiens), P11712. recombinant CYP2C9, luciferin-H conversion; active compounds read high; factor 1 = untreated enzyme, 0 = blocked. activation factor at 5 µM. 96,000 compounds, 1.4% hits. AID 1024, 2008;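 active means activation factor of 2 or more for CYP2C9 at a 5 µM dose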;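 further: 0 = sulfaphenazole-blocked wells and 1 = vehicle-only wells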
sEH inh = soluble epoxide hydrolase inhibitors, primary screen, biochemical, human sEH; AID 707, 2007; 91,000 compounds, 0.34% hits; recombinant human sEH enzymatic activity assay; Bifunctional epoxide hydrolase 2 (Homo sapiens), P34913; inhibition, % at 2 µM; in the data active means inhibition above about 80%
* hit, by the source's call; . = no result given. Rows were chosen to be rich in hits. Some 27% of all compounds tested hit in one or more screens of this group.

SMILES	CYP2C19 activ	CYP2C9 inhib	CYP2C19 inh	sEH act	CYP2C9 activ	sEH inh
CN1c2ccsc2/C(=N/NC(=O)c2c(F)cccc2F)CS1(=O)=O	1	6	0	-12	0.9	11
CN(C)C(=O)NC(Nc1ccc(Cl)cc1Cl)C(Cl)(Cl)Cl (stereo unspecified)	0.1	65*	87*	-8	0.3	6
Clc1cccc(Oc2ncc(CN3CCOCC3)s2)c1	0.2	16	82*	6	0.8	-7
Cc1cc(C)cc(NC(=O)N2CCCC2C(=O)Nc2ccc(-n3cnnn3)cc2)c1 (stereo unspecified)	0.2	4	83*	0	1	1
CCOc1ccc(OCCCC(=O)O)cc1	1.2	-17	-18	-17	1.2	18
Nc1ccc(Cc2nc3c(ccc4ccccc43)[nH]2)cc1	0.1	33	86*	13	0.7	-16
CN(CC(=O)Nc1cccnc1)S(=O)(=O)c1ccccc1	0.9	19	14	-9	0.8	8
CCOC(=O)c1c(C)[nH]c(C(=O)OCC(=O)N2c3ccccc3CC2C)c1C (stereo unspecified)	1.1	-4	-8	-2	1	1
COc1ccccc1N1CCN(C(=O)c2ccc(NC(C)=O)cc2)CC1	1	-4	-5	-6	1	7
CN(C)CCNC(=O)CN1C(=O)COc2ccc(C(C)(C)C)cc21	1.1	-2	-7	10	1	-12
CC(C)CNC(=O)c1c2c(nc3ccccc13)-c1ccccc1CC2	0.8	46	17	8	0.5	-5
C=CCN(CC=C)Cc1ccc(C(=O)OC)o1	0.7	11	29	4	0.9	-4
COc1ccc(S(=O)(=O)N2CCCC(C(=O)NCc3ccncc3)C2)cc1 (stereo unspecified)	0	99*	99*	-4	0	3
Cn1c(SCC(=O)NCc2ccc3c(c2)OCO3)nnc1-c1cccs1	1	65*	0	.	0.4	.
CCc1cccc(CC)c1N(COC)C(=O)Cn1c(CO)nc2ccccc21	0.6	51*	36	4	0.5	-4
COc1cc(C2CC(=O)N(CC(=O)NCc3ccco3)c3ccccc3S2)cc(OC)c1OC (stereo unspecified)	0.4	71*	65*	4	0.3	-6
O=C(c1cccc2ccccc12)N1CCN(CC2CC=CCC2)CC1 (stereo unspecified)	0.9	-158	9	7	2.6*	-8
OCCNc1ncnc2c1c(-c1ccccc1)c(-c1ccccc1)n2Cc1ccco1	0.6	56*	41	-11	0.4	9
COc1cccc(C2=CC(c3cccc(OC)c3OC)n3nnnc3N2)c1 (stereo unspecified)	0	90*	98*	.	0.1	.
O=C(Nc1ccccc1C(=O)NCc1ccc(Cl)cc1)c1ccco1	0.8	58*	22	22	0.4	-22
COc1ccc2c(c1)OC(O)(C(F)(F)F)CC2=O (stereo unspecified)	0.8	13	20	6	0.9	-6
Cc1ccc(Nc2nc(C(=O)N3CCC(C(=O)NCCN4CCOCC4)CC3)cs2)cc1	0.9	-9	8	8	1.1	-6
O=C(NCc1ccccc1C(F)(F)F)C12CN(Cc3ccccc3)CC1C(c1ccc([N+](=O)[O-])cc1)=NO2 (stereo unspecified)	0.6	37	44	-8	0.6	6
O=C(NC(C(=O)N/N=C/c1ccccc1)c1n[nH]c(=O)c2ccccc12)c1ccccc1 (stereo unspecified)	0.6	52*	37	-2	0.5	-1
Cc1ccccc1-c1nc(CS(=O)(=O)CC(=O)Nc2cc(F)ccc2F)c(C)o1	1.1	15	-9	.	0.9	.
SMILES	CYP2C19 activ	CYP2C9 inhib	CYP2C19 inh	sEH act	CYP2C9 activ	sEH inh
Cc1ccc(S(=O)(=O)N(C)c2ccc(OCC(=O)OCc3c(C)noc3C)cc2)cc1	0.2	75*	79*	-2	0.2	0
CCCC(c1nnnn1CS(=O)(=O)c1ccc(C)cc1)N1CCN(c2ccccc2)CC1 (stereo unspecified)	0.7	62*	27	2	0.4	-3
CCS(=O)(=O)n1nc(-c2ccc(Cl)cc2)nc1SC	0.6	36	37	19	0.6	-18
CC(=O)c1ccc(Nc2nc(C)nc3c2oc2ccccc23)cc1	1.2	12	-16	.	0.9	.
Cc1ccc(S(=O)(=O)Nc2nonc2C)cc1	1.1	13	-10	1	0.9	-2
Cc1ccc(S(=O)(=O)N(C)CCCC(=O)Nc2ccncc2)cc1	0	96*	99*	1	0	-2

Screens as filed in PubChem.
